Screening results (PubChem)
Hits are enriched below; roughly 19% of the tested compounds scored in any of these assays.
TDP1 block – TDP1 (human) enzyme inhibition | AID 485290 | recombinant TDP1, AlphaScreen DNA substrate cleavage | 350,000 compounds, 0.28% hits | Potency, µM (titrated, usually from 130 µM), for the others: at the top dose activity change, negative = inhibition, usual class: inhibitors; note: potency is the fitted concentration of half-maximal effect; % is set by controls: 0 for no effect and ±100 for the full control effect; nearly all actives have a fitted effect of over 40% in size
Target sequence (Q9NUW8 whole entry, looked up): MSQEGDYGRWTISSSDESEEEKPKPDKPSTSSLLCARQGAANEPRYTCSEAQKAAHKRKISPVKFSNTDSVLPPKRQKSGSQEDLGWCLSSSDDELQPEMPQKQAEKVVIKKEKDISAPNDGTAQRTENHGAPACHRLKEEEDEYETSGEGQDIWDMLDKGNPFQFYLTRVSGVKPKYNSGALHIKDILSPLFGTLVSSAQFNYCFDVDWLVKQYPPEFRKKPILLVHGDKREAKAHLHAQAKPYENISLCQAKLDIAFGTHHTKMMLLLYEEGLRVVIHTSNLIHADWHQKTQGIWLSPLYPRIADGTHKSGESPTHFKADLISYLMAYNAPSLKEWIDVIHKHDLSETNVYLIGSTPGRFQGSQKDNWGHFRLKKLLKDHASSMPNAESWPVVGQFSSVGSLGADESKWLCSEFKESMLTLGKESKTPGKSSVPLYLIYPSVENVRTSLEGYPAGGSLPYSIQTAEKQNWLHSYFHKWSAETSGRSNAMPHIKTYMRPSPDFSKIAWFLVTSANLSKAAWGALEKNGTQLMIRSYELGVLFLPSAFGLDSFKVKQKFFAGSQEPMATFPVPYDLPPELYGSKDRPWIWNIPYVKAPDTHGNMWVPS
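Compounds were preincubated with Tdp1 (1 nM final) for 15 min at room temperature before substrate (15 nM final) started a 5 min reaction; beads (10 ug/ml final) were then added for 10 min before AlphaScreen detection.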
TGFb inhibitor – inhibitors of TGF-b signaling | HepG2 CAGA-GFP TGF-b/SMAD3 reporter, GFP fluorescence, 18 h; TGF-beta stimulated, 500 pg/mL final | Potency, µM (series often up to 46.1 µM), for the others: at the top dose activity, negative = inhibition, hits mostly inhibitors | 410,000 compounds, 1.2% hits; note: potency is the fitted concentration of half-maximal effect; % is set by controls: 0 for no effect and ±100 for the full control effect; nearly all actives have a fitted effect of over 65% in size
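Inhibition of TGF-beta-driven CAGA-GFP reporter expression in HEPG2 cells is measured by cellular GFP fluorescence after 18 h stimulation with 500 pg/mL recombinant TGF-beta in 1% FBS medium at 37 degrees C.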
HepG2 viability – HepG2 cytotoxicity, counter-screen for TGF-b inhibitors. HepG2 CAGA-GFP viability, ATP luminescence, 18 h. Potency, µM (top dose mostly 46.1 µM), for inactives: at the highest dose activity change, negative = cytotoxicity, actives largely listed as cytotoxic. 410,000 compounds, 0.76% hits; note: potency is the fitted concentration of half-maximal effect
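HepG2 CAGA-GFP cells (1000/well, DMEM with 1% FBS) received compound, then TGF-beta at 500 pg/mL final, and were incubated 18 hours at 37 degrees C. Viability was read by CellTiter-Glo luminescence. Media-only wells were set as complete cell-killing and DMSO as no toxicity.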
IL-1B inflam inh – inhibitors of inflammasome signaling (IL-1 beta secretion) | THP-1 LPS/ATP IL-1B secretion, AlphaLISA, 16 h; hits give low values | activity change, % at 57.5 µM | 360,000 compounds, 4.7% hits | AID 743279; in the data active = activity change below about -50%; inconclusive = mostly about -30% to -49%; note: % is set by controls: 0 for no effect and ±100 for the full control effect
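Secreted IL-1B measured by AlphaLISA bead assay after 16 h compound exposure of THP-1 cells; compounds (final up to 57.5 uM) added 1 h before LPS (250 ng/mL) and ATP (1.25 mM) stimulation; lower signal means less secretion.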
TDP1 cell CPT – DT40-hTDP1 cell growth loss with CPT | Potency, µM (doses to about 46.2 µM), inactives show at the highest dose activity change, negative = growth inhibition, usual class: inhibitors | 420,000 compounds, 12% hits | chicken DT40 Tdp1-/-;hTDP1 cells + 20 nM CPT, ATP luminescence, 48 h | AID 686979; note: potency is the fitted concentration of half-maximal effect; % is set by controls: 0 for no effect and ±100 for the full control effect; nearly all actives have a fitted effect of over 55% in size
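Cell growth measured by CellTiter-Glo luminescence after a minimum 48 h, 37 C compound exposure with 20 nM CPT in Tdp1-knockout DT40 cells stably expressing hTDP1, seeded 400/well; qHTS titration format.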
DT40 TDP1 no CPT – qHTS for Inhibitors of human tyrosyl-DNA phosphodiesterase 1 (TDP1): qHTS in cells in absence of CPT; Potency, µM (doses to about 46.2 µM), without a hit: at the top dose activity change, negative = growth inhibition, hits mostly inhibitors; DT40 Tdp1-/- hTDP1 cells, no CPT, ATP luminescence, 48 h; AID 686978, 2013; 420,000 compounds, 15% hits; note: potency is the fitted concentration of half-maximal effect; % is set by controls: 0 for no effect and ±100 for the full control effect; nearly all actives have a fitted effect of over 55% in size
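Chicken DT40 Tdp1-/- cells stably complemented with human TDP1 were seeded at 400 cells/well with DMSO in place of 20 nM camptothecin. After compound pinning, cells grew at least 48 hr at 37 °C; viability read by CellTiter-Glo luminescence.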
Starred values were filed as active, the others as inactive; ? = inconclusive; nt = no result given; [ ] = another dose, or the depositor's remark. Unless noted, calls come from the whole dose curve; as a rule, active = well fitted curve in the direction sought with a large enough effect; inconclusive = small, poorly fitted or top-dose-only effect, or another doubt; inactive = no such curve, though single readings can be large; an effect the other way counts as inactive or inconclusive.

SMILES	TDP1 block	TGFb inhibitor	HepG2 viability	IL-1B inflam inh	TDP1 cell CPT	DT40 TDP1 no CPT
Cn1c(C(=O)Nc2ccc3c(c2)OCCO3)cc2c(=O)n(C)c3ccccc3c21	1.3%	-5.2%	-35.8%	-68.6*	13µM*	11.6µM*
Cc1cc(OCC(=O)Nc2cccc(-c3nc4ccccc4o3)c2C)cc(C)c1Cl	nt	0.3%	-23.3%	nt	?	?
CC(=O)N1N=C(c2ccc3ccccc3c2)OC12CCCC2	0.0%	-22.3%	-10.0%	4.3	20.6µM*	?
O=C(NCCc1csc(-c2cccnc2)n1)c1cccs1	5.2%	20.4%	6.3%	-15.0	?	20.6µM*
CCc1ccccc1S(=O)(=O)Cc1ccc(C(=O)NCc2cccs2)o1	-2.3%	7.5%	-4.4%	-5.2	18.4µM*	?
COc1ccc(CN(C(=O)CN2C(=O)c3ccccc3S2(=O)=O)C(C(=O)NCC2CCCO2)c2ccco2)cc1 (stereo not given)	-7.2%	6.9%	-5.2%	-8.2	-16.3%	-3.7%
O=C(NCC(c1ccco1)S(=O)(=O)c1cccs1)c1ccc(F)c(F)c1 (stereo not given)	0.0%	-11.9%	-14.4%	nt	13µM*	16.4µM*
ClCC1=Nc2ccccc2Cc2ccccc21	nt	4.5%	4.7%	nt	-23.5%	?
COc1ccc(-c2oc3c(c2C#CC(C)(C)O)C(OC)CCC3)cc1 (stereo not given)	nt	nt	nt	-59.2*	?	16.4µM*
CCOc1cc2sc(N3CCC(C(=O)Nc4ccc(C)cc4C)CC3)nc2cc1Br	2.0%	3.4%	7.2%	nt	7.31µM*	20.6µM*
O=C(Nc1ccc(F)cc1F)c1cc(-c2ccccc2O)no1	2.6%	-26.0%	-15.8%	nt	-26.8%	-20.0%
CCCCCCCCCCCCOCCCN	4.2%	nt	nt	nt	-21.1%	?
Cc1ccc(Cn2nnc3c(=O)n(Cc4cccc(C)c4)cnc32)cc1	1.1%	-14.8%	-22.7%	-10.5	-8.7%	?
CCOCN(C(=O)Cn1c(CC(C)C)nc2ccccc21)c1c(C)cccc1CC	nt	0.0%	-18.9%	nt	?	23.1µM*
COc1ccccc1CNc1nc(Nc2cccc(-c3cnco3)c2)c2sccc2n1	nt	?	-71.6%	nt	18.4µM*	20.6µM*
O=S(=O)(c1ccccc1)N1CCCC1c1cccs1 (stereo not given)	5.7%	-4.1%	-20.0%	41.7	?	11.6µM*
COc1ccc(S(=O)(=O)Nc2cccc3c2O[C@H](CN(C)CC2CCCCC2)[C@@H](C)CN([C@H](C)CO)C3=O)cc1	-0.2%	?	-6.1%	-1.0	-5.3%	2.0%
CCn1cc(C(=O)NCc2ccc(C)cc2)c(=O)c2cc(S(=O)(=O)N(C)C)ccc21	nt	12.8%	24.0%	?	?	?
O=C(Nc1ccccc1)C1=C(c2ccccc2)S(=O)(=O)CCS1(=O)=O	-10.3%	2.51µM*	2.51µM*	-95.5*	0.058µM*	0.0259µM*
Cc1cccc(NC(=O)CNC(=O)CCc2nc3sc4c(c3c(=O)[nH]2)CCCC4)c1C	?	-1.4%	7.9%	19.0	-19.3%	?
CN1CCN(C2=Cc3ccccc3Sc3cc(F)c(F)cc32)CC1	0.0%	-1.2%	-102.0%	-62.2*	?	?
O=C(O)c1ccc(NS(=O)(=O)c2cc(Cl)ccc2Cl)cc1	-1.0%	0.5%	-2.7%	9.5	0.8%	-5.6%
Cc1ccc(S(=O)(=O)N2[C@@H](c3ccccc3)C(C(=O)O)=CC[C@H]2c2ccc(Cl)c(Cl)c2)cc1	0.2%	?	-13.1%	36.5	-15.9%	-6.3%
CCc1ccccc1-n1c(SCC(=O)N2CCCC2)nnc1-c1ccccn1	2.6%	-4.5%	9.7%	-9.6	?	20µM*
Cc1ccc(NS(=O)(=O)c2ccc3c(c2)CCN3C(=O)C2CC2)c(C)c1	0.0%	16.0%	3.2%	nt	?	20.6µM*
SMILES	TDP1 block	TGFb inhibitor	HepG2 viability	IL-1B inflam inh	TDP1 cell CPT	DT40 TDP1 no CPT
CCOC(=O)C1=CCN(S(=O)(=O)c2ccc(Br)cc2)C1c1ccc(C)cc1 (stereo not given)	nt	?	-26.2%	6.8	?	25.9µM*
CC12CCC(C/C1=N\N=C1\NC(=O)/C(=C\c3ccc(Cl)cc3)S1)C2(C)C (stereo not given)	3.2%	0.0%	-5.7%	-57.4*	?	?
Cc1c2cnn(-c3ccccc3)c(=O)c2c(C)n1CCCC(=O)Nc1cc(F)ccc1F	5.1%	?	-26.0%	nt	-13.6%	?
Cc1cc(F)ccc1NC(=O)CCS(=O)(=O)c1ccc2c(c1)NC(=O)CO2	-5.2%	-2.4%	-5.8%	nt	nt	nt
CCN(CC)CCNCC1C(=O)O[C@@H]2C[C@@]3(C)CCC[C@H](C)C3=C[C@H]12 (stereo not given in full)	nt	?	-19.2%	nt	?	13µM*
C[C@H](OC(=O)c1[nH]cnc1C(=O)N1CCN(C(=O)OC(C)(C)C)CC1)c1ccccc1	-0.2%	-3.1%	-10.7%	38.5	?	25.9µM*
C[C@H](CO)N1C[C@H](C)[C@@H](CN(C)Cc2ccncc2)Oc2c(NS(=O)(=O)c3cn(C)cn3)cccc2C1=O	-0.1%	8.7%	-0.6%	28.1	5.9%	-0.9%
O=C(COC(=O)c1cc([N+](=O)[O-])ccc1N1CCOCC1)Nc1ccccc1OC(F)F	nt	2.4%	-4.1%	-0.4	-25.6%	-22.2%
CC(Sc1nccn1C)C(=O)Nc1ccccc1C#N (stereo not given)	3.2%	0.4%	-12.4%	nt	nt	nt
O=C(Nc1ccc(Cl)c(Cl)c1)Nc1ccccc1C(=O)O	-3.5%	-17.1%	-24.8%	-0.6	-10.5%	-15.1%
Cn1c(CN2CCCC2)nc2cc(NS(=O)(=O)c3ccc(Cl)cc3)ccc21	4.2%	-5.0%	-23.9%	-7.9	-6.4%	-27.0%
O=C(OCC(=O)N1CCN(C(=O)c2ccco2)CC1)c1cc(F)c(F)cc1Cl	0.0%	5.1%	-6.6%	-12.8	-18.0%	-19.8%
COc1cccc(C2CC3(CC(C)(C)NC(=S)N3)Oc3cc(O)ccc32)c1 (stereo not given)	2.7%	-0.9%	-2.8%	0.0	11.6µM*	9.2µM*
CCN1CCN(c2ncnc3c2cnn3-c2ccc(C)cc2C)CC1	nt	-3.9%	0.4%	?	?	?
COc1cc2nc3n(c(=O)c2cc1OC)-c1ncccc1C(=O)NC3Cc1ccccc1 (stereo not given)	nt	9.8%	-0.6%	-25.1	-10.2%	-29.0%
CC(=O)Nc1nonc1-c1nnc(SCC(=O)Nc2ccccc2Cl)n1C	3.6%	-3.4%	-9.5%	nt	-3.7%	-24.8%
